This note sets out measurements from PubChem BioAssay (NCATS).

Assay [1] can be described thus: qHTS profiling for inhibitors of Plasmodium falciparum proliferation (AID 504749).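 For activity, negative = inhibition: 0% = DMSO vehicle and full inhibition = artemisinin control.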 Note: nearly all actives have a fitted effect of over 60% in size. The following applies: P. falciparum in erythrocytes, SYBR Green DNA, 72 h. In outline: (§1)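 SYBR Green fluorescence of parasite DNA, read after lysis and overnight dark incubation, measured growth over 72 h in erythrocyte culture at 0.3% parasitemia and 2.5% hematocrit. Data normalised to DMSO and 0.29 uM artemisinin, with plate-drift correction.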
For orientation: qHTS replaces the single test concentration by a dilution series.

Assay [2] deals with 3D7. Described as above. The settings on record: P. falciparum in erythrocytes, SYBR Green DNA, 72 h; series mostly up to 28.7 µM. In outline:
as §1

The subject of assay [3] is 7G8. The assay is described as above. The following applies: P. falciparum in erythrocytes, SYBR Green DNA, 72 h; series mostly up to 28.7 µM. In outline: as §1
The subject of assay [4] is AA1029. The description is as above. The settings on record: P. falciparum in erythrocytes, SYBR Green DNA, 72 h; series mostly up to 28.7 µM. In outline:
as §1

Assay [5] relates to AS120. Described as above. The following applies: P. falciparum in erythrocytes, SYBR Green DNA, 72 h; series mostly up to 28.7 µM. Put shortly:
as §1

In assay [6] the test system is ATS189. The description is as above. The following applies: P. falciparum in erythrocytes, SYBR Green DNA, 72 h; series mostly up to 28.7 µM. In outline: as §1
The subject of assay [7] is ATS95. Described as above. The following applies: P. falciparum in erythrocytes, SYBR Green DNA, 72 h; series mostly up to 28.7 µM. In outline:
as §1

Assay [8] deals with C2A. Described as above. The following applies: P. falciparum in erythrocytes, SYBR Green DNA, 72 h; series mostly up to 28.7 µM. In outline: as §1
Assay [9] deals with CP185. Described as above. The following applies: P. falciparum in erythrocytes, SYBR Green DNA, 72 h; series mostly up to 28.7 µM. Put shortly:
as §1

The test system of assay [10] is CP191. Described as above. The settings on record: P. falciparum in erythrocytes, SYBR Green DNA, 72 h; series mostly up to 28.7 µM. In outline: as §1
For assay [11], the system named is CP194. Described as above. The following applies: P. falciparum in erythrocytes, SYBR Green DNA, 72 h; series mostly up to 28.7 µM. In outline: as §1
The subject of assay [12] is CP201. The assay is described as above. The following applies: P. falciparum in erythrocytes, SYBR Green DNA, 72 h; series mostly up to 28.7 µM. In outline:
as §1

The test system of assay [13] is CP203. The description is as above. The settings on record: P. falciparum in erythrocytes, SYBR Green DNA, 72 h; series mostly up to 28.7 µM. Put shortly: as §1
Assay [14] has as its system CP211. Described as above. The following applies: P. falciparum in erythrocytes, SYBR Green DNA, 72 h; series mostly up to 28.7 µM. Put shortly:
as §1

The subject of assay [15] is CP215. The assay is described as above. The settings on record: P. falciparum in erythrocytes, SYBR Green DNA, 72 h; series mostly up to 28.7 µM. Put shortly: as §1
Assay [16] has as its system CP217. The assay is described as above. The settings on record: P. falciparum in erythrocytes, SYBR Green DNA, 72 h; series mostly up to 28.7 µM. Put shortly:
as §1

In assay [17] the test system is CP237. The description is as above. The following applies: P. falciparum in erythrocytes, SYBR Green DNA, 72 h; series mostly up to 28.7 µM. Put shortly: as §1
Assay [18] has as its system CP238. The assay is described as above. The settings on record: P. falciparum in erythrocytes, SYBR Green DNA, 72 h; series mostly up to 28.7 µM. In outline:
as §1

Assay [19] relates to CP192. Described as above. The following applies: P. falciparum in erythrocytes, SYBR Green DNA, 72 h; series mostly up to 28.7 µM. In outline: as §1
Setting [20] is: at 28.7 µM (top of the series), parasite line A.
[21] abbreviates: at 28.7 µM (top of the series), parasite line B.

Records with an inconclusive call do not appear. Values without a mark were called inactive. Calls of active or inactive are those of the source. Calls come from the whole dose curve; as a rule, active = well fitted inhibition curve with a large enough effect; inconclusive = small, poorly fitted or top-dose-only effect; inactive = flat fitted curve, though single readings scatter.
Potency is the fitted concentration of half-maximal effect.

`O=C(O)CCNC(=O)c1ccccc1`: the activity, negative = inhibition was 0.623% in assay [1] (setting [20]) and 11.8% in assay [1] (setting [21]). The Potency result in assay [2], in assay [3], in assay [4], in [5], in assay [6] and in [7] was “inactive” each time. For the same compound, the Potency result in assay [8], in assay [9], in assay [10], in [11], in assay [12] and in assay [13] was “inactive” throughout. Also, the Potency entry in assay [14], in [15], in [16], in assay [17] and in [18] was “inactive” in each case.
Take `CC(=O)NCCCCCC(=O)O`: the activity, negative = inhibition in [1] (setting [20]) was 7.94%; in assay [1] (setting [21]) it was 13.3%. For the same compound, the Potency entry in [2], in assay [3], in [4], in assay [5], in [6] and in assay [7] was “inactive” each time. Also, the Potency entry in [8], in assay [9], in assay [10], in assay [19], in [11] and in assay [12] was “inactive” in each case. Further, the Potency result in assay [13], in assay [15], in assay [16], in assay [17] and in [18] was “inactive” in each case.
As for `O=C(Nc1ccc([N+](=O)[O-])cc1)Nc1ccc([N+](=O)[O-])cc1`, the activity, negative = inhibition in assay [1] (setting [20]) is 3.88%; in assay [1] (setting [21]), -6.66%. In addition, the Potency in assay [2] is 7.08 µM (active); in assay [3] it was 1.41 µM (active); in assay [17], 3.98 µM (active). The Potency entry in [4], in assay [5], in assay [6], in [7], in assay [8] and in [9] was “inactive” throughout. The Potency entry in [10], in assay [19], in assay [11], in [12], in [13] and in assay [14] was “inactive” each time. In addition, the Potency result in assay [16] and in assay [18] was “inactive” in each case.
In the case of `CC(C)NCC(O)c1ccc2ccccc2c1` (stereo not drawn), the Potency in assay [1] (parasite line A) is 11.2 µM (active); in [1] (parasite line B), 4.47 µM (active); in [2], 11.2 µM (active); in [3] it was 1.41 µM (active); in assay [4], 5.01 µM (active); in assay [5], 7.94 µM (active). The Potency in assay [6] is 8.91 µM (active); in assay [7] it was 8.91 µM (active); in assay [9], 8.91 µM (active); in [10] it was 11.2 µM (active); in assay [11] it was 10.7 µM (active); in assay [13] it was 12 µM (active). Moreover, the Potency in assay [15] was 10.7 µM (active); in [16] it was 8.91 µM (active); in assay [17] it was 4.47 µM (active); in assay [18], 10 µM (active). Further, in assay [12], the Potency entry is “inactive”.
As to `CN1CCN(CCC(=O)N2c3ccccc3Sc3ccc(C(F)(F)F)cc32)CC1`, the figures for the activity, negative = inhibition in assay [1] (setting [20]) and in [1] (setting [21]) were 8.92% and -2.7%, respectively. Further, the Potency result in assay [2], in assay [5], in [7], in assay [8], in assay [19] and in assay [11] was “inactive” in each case. For the same compound, the Potency result in assay [12], in assay [15] and in [16] was “inactive” throughout. The Potency in assay [3] is 10 µM (active).
Consider `C/C=C/c1ccc(O)c(OC)c1`, for which the activity, negative = inhibition is 3.92% in assay [1] (setting [20]) and -10.3% in assay [1] (setting [21]). Besides, the Potency result in assay [2], in assay [4], in [5], in [6], in assay [7] and in assay [8] was “inactive” throughout. The Potency result in assay [9], in assay [10], in assay [19], in assay [11], in assay [12] and in assay [13] was “inactive” in each case. Also, the Potency result in assay [14], in assay [16], in [17] and in assay [18] was “inactive” each time. Moreover, in [3], the Potency was 10 µM (active).
On to `COc1ccc(C(=O)c2ccccc2)c(O)c1`, for which the activity, negative = inhibition in [1] (setting [20]) is -10.8%; in [1] (setting [21]), 10.2%. Moreover, in assay [3], the Potency is 10 µM (active). For the same compound, the Potency result in assay [4], in assay [5], in assay [7], in [8], in assay [9] and in assay [19] was “inactive” throughout. Also, the Potency result in assay [11], in assay [12], in assay [13], in [14], in [15] and in [16] was “inactive” throughout. The Potency result in [17] and in assay [18] was “inactive” each time.
Take `CCC(C(=O)OCCOCCN(CC)CC)c1ccccc1` (stereo not drawn): the values for the activity, negative = inhibition in assay [1] (setting [20]) and in assay [1] (setting [21]) were 5.84% and 5.27%, respectively. For the same compound, the Potency entry in assay [2], in assay [5], in assay [7], in assay [8], in [9] and in [10] was “inactive” each time. In addition, the Potency entry in assay [19], in assay [12], in [14], in assay [15], in assay [16] and in [18] was “inactive” in each case. For the same compound, in [17], the Potency is 11.2 µM (active).
For the compound `CCOC(=O)C(C#N)=C(c1ccccc1)c1ccccc1`, the activity, negative = inhibition was 12.2% in assay [1] (setting [20]) and -2.15% in assay [1] (setting [21]). In addition, the Potency entry in assay [2], in assay [4], in assay [5], in assay [6], in assay [7] and in assay [8] was “inactive” each time. The Potency result in [9], in [10], in [11], in [12], in [13] and in assay [14] was “inactive” in each case. Besides, the Potency entry in assay [15], in [16], in assay [17] and in assay [18] was “inactive” in each case.
With `CN1CCC(OC(c2ccccc2)c2ccccc2)CC1`, the activity, negative = inhibition was -11.2% in assay [1] (at 12.8 µM (top of the series), parasite line A) and -2.27% in assay [1] (at 12.8 µM (top of the series), parasite line B). The Potency result in [2], in assay [8], in [10], in [19] and in [12] was “inactive” in each case. In assay [4], the Potency is 2.51 µM (active).
Turning to `CC1CCc2c(N3CCC(O)CC3)c(F)cc3c(=O)c(C(=O)O)cn1c23` (stereo not drawn), the activity, negative = inhibition is -29.3% in assay [1] (setting [20]) and -19.8% in assay [1] (setting [21]). Further, in [3], the Potency was 11.2 µM (active). In addition, the Potency entry in assay [7], in assay [8], in [19], in [11], in assay [12] and in assay [14] was “inactive” throughout.
On to `NC(=O)n1c(O)c(C(=O)c2cccs2)c2cc(Cl)ccc21`, for which the activity, negative = inhibition is 5.54% in [1] (setting [20]) and -6.01% in assay [1] (setting [21]). Further, the Potency result in [2], in assay [4], in [5], in [6], in assay [7] and in assay [8] was “inactive” each time. In addition, the Potency entry in assay [9], in assay [10], in assay [19], in [11], in assay [12] and in [13] was “inactive” throughout. The Potency entry in assay [14], in assay [15], in [16], in [17] and in assay [18] was “inactive” in each case.
As for `CC(C)=CCOc1ccc(/C=C/C(=O)c2ccc(OCC=C(C)C)cc2OCC(=O)O)cc1`, the activity, negative = inhibition in [1] (setting [20]) is -9.12%; in assay [1] (setting [21]) it was -8.65%. For the same compound, the Potency result in [2], in [4], in [5], in assay [6], in [7] and in [8] was “inactive” in each case. For the same compound, the Potency entry in assay [9], in [10], in assay [19], in [12], in assay [13] and in assay [14] was “inactive” each time. Besides, the Potency entry in assay [16], in assay [17] and in assay [18] was “inactive” each time.
